Data from PubChem BioAssay AID485344 (National Center for Advancing Translational Sciences (NCATS), 2010).
Hit rate of the full screen: of about 340,000 compounds, about 6,900 (2%) were called active. Cut-off read from the data, not from the text of the source: active = inhibition above about 30%; inactive = below that, where a call was filed. For the sample, actives were picked, then their nearest neighbours and some compounds at random.

target: D(2) dopamine receptor (Homo sapiens) (UniProt P14416); assay: HTS Assay for Allosteric Antagonists of the Human D2 Dopamine Receptor: Primary Screen for Antagonists; settings: HEK293 TREx D2 cells, calcium flux, dopamine EC80; at 10 µM; stronger effect = higher value; note: 0% is about no effect
Method in brief: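 Measurement of antagonist activity uses fluorescent calcium dye in inducible HEK293 T-REx D2 cells: 10 s baseline, compound addition with 180 s read, EC80 dopamine addition with a further 180 s read.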

Sequence of D(2) dopamine receptor (Homo sapiens) (P14416 whole entry, looked up): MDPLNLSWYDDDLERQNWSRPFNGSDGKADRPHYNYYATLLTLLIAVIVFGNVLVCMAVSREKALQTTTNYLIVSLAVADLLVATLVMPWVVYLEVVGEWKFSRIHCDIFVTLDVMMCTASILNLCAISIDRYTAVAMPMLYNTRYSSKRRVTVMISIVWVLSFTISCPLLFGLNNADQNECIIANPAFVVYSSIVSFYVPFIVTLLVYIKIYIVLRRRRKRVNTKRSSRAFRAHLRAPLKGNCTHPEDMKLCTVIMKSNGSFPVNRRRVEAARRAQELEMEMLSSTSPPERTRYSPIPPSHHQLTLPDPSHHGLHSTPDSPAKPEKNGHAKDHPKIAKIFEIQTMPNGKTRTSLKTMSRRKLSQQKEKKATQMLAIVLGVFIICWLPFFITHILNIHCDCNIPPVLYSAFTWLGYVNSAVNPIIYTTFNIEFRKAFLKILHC

inhibition, inactive:
CS(=O)(=O)N(CC(=O)N1CCCCCC1)c1cccc(Cl)c1Cl -0.797%
CC1CC(C)CN(CC(=O)Nc2ccc(S(N)(=O)=O)cc2)C1 (stereo unspecified) -1.67%
CC(C)(C)c1ccc(S(=O)(=O)N2CCN(C(=O)c3ccc4c(c3)C(=O)N(Cc3ccncc3)C4=O)CC2)cc1 -6.14%
CC(=O)c1cccc(CN2CCC(CO)(Cc3ccccc3)CC2)c1 3.1%
CCN(CC)c1ccc(NC(=O)CN2CCN(c3ccccn3)CC2)cc1 5.78%
NC(=O)CSc1c[nH]c2ccccc12 -9.76%
CC(NC(=O)c1ccccc1SCC(=O)N1CCCC1)c1ccccc1 (stereo unspecified) 5.13%
COc1ccc(/C=C(\NC(=O)c2ccc(OC)c(OC)c2)C(=O)NCCc2c[nH]c3ccccc23)cc1 -6.61%
CN1CCN(Cc2nc3cc(NC(=O)COc4ccc([N+](=O)[O-])cc4)ccc3n2C)CC1 -8.44%
Cc1csc(SCC(=O)N(c2ccccc2)C(C)C)n1 -0.577%
O=C(CC1SC(N2CCCC2)=NC1=O)Nc1ccc(C(=O)NCCc2ccc(F)cc2)cc1 (stereo unspecified) -4.16%
CN(CC(=O)Nc1c(Cl)cccc1Cl)C(=O)CC1OC(=O)c2ccccc21 (stereo unspecified) 4.45%
O=C(CCCc1ccccc1)NCc1ccccc1 7.76%
CN(CC(=O)NCc1ccc2c(c1)OCO2)CC(=O)Nc1ccc(F)c(F)c1F -25.8%
C=CCN1C(=O)c2ccc(C(=O)N3CCC(C(=O)OCC)CC3)cc2C1=O 2.03%
CCC(=O)c1ccc(OCC(=O)N(CC)CC2COc3ccccc3O2)cc1 (stereo unspecified) -1.9%
CCOC(=O)N1CCN(c2c(NCCN3CCN(c4ccccc4F)CC3)c(=O)c2=O)CC1 -8.27%
COc1cc(C(=O)Nc2ncccc2C)ccc1OCC(=O)N1CCOCC1 -21.1%
CC1CCCCC1NC(=O)NC(=O)COC(=O)C1=NN(c2ccccc2)C(=O)CC1 (stereo unspecified) -16.5%
O=C(NC1CCCCC1)N1CCc2[nH]c3ccccc3c2C1 -14.3%
CC(Sc1nnc(-c2cccs2)n1C1CC1)C(=O)NCC1CCCO1 (stereo unspecified) 13.5%
O=C(c1ccc(OC2CCN(C/C=C/c3ccc(F)cc3)CC2)cc1)N1CCCCC1 26.2%
Cc1ccccc1OCCC(=O)OCC(=O)NCCc1ccc(S(N)(=O)=O)cc1 -20%
O=C(c1ccc(Cl)cc1)c1ccc(OCC(O)CN2CCCCC2)cc1 (stereo unspecified) 11.7%
O=C(CSc1nc2[nH]c(=O)[nH]c(=O)c2s1)Nc1cccc(F)c1 -3.77%
COC(=O)Cc1[nH]n(-c2nc3ccccc3s2)c(=O)c1C(C)=Nc1ccc(OC)cc1 12.5%
O=C(NCC1COc2ccccc2O1)C1(c2ccccc2)CCCC1 (stereo unspecified) 2.24%
COc1ccc(C(=O)OC(C)C(=O)NC2CCCC2)cc1S(=O)(=O)N1CCOCC1 (stereo unspecified) -6.41%
CN(CC(=O)Nc1ccc(F)cc1)CC(=O)N1CCCCC1 -7.3%
CCN(CC(=O)Nc1ccccc1C(F)(F)F)C(=O)CSCc1c(C)noc1C 1.97%
CC(C#N)(NC(=O)CN1CCN(S(=O)(=O)c2cc(C(F)(F)F)ccc2Cl)CC1)C1CC1 (stereo unspecified) 12.9%
CCN(CC(=O)NCc1cccs1)C(=O)c1ccc(OC)c(S(=O)(=O)N2CCOCC2)c1 13.8%
CCNc1c(NS(=O)(=O)c2ccc(C3CCCCC3)cc2)c(=O)oc2ccccc12 16.7%
O=C(CN1CCN(c2ccccc2)CC1)Nc1ccc(F)cc1 13.5%
COc1cccc(C2=CC(=O)C[C@H](c3ccc(F)cc3)C2)c1OC 2.64%
O=C(NNC(=O)C1CCC1)c1ccccc1 -2.25%
N/C(Cc1ccc([N+](=O)[O-])cc1)=N\OC(=O)C1CCCCC1 2.32%
Cc1occc1-c1nnc(SCC(=O)NC2CCCCC2)o1 6.65%
COc1ccc(Cl)cc1NC(=O)CNc1ccccc1F 0.751%
CCOC(=O)C(C)N(c1ccccc1Cl)S(C)(=O)=O (stereo unspecified) -9.97%
COC(=O)c1ccc(C)c(NC(=O)C2CC(=O)N(C3CCCC(C)C3C)C2)c1 (stereo unspecified) 25.8%
O=C(NNC(=S)Nc1ccc(Br)cc1Cl)c1ccco1 0.194%
O=C(C1CCC1)N1CCN(c2ccccc2)CC1 1.73%
O=C(c1ccc(Cl)nc1)N1CCN(S(=O)(=O)c2ccc3c(c2)OCCO3)CC1 -22.8%
CC(C)(C)C(=O)CCN1C(=O)C2(OCCO2)c2ccccc21 -2.06%
COc1ccc(Cc2nnc(SCC(=O)N(c3ccccc3)C(C)C)n(N)c2=O)cc1 -8.57%
Cc1ccc(S(=O)(=O)CCC(=O)Nc2nnc(CC(C)C)s2)cc1 -13.3%
O=C(N/N=C/c1c[nH]c2ccccc12)c1cc2ccccc2o1 -9.07%

inhibition, active:
N#CCCCn1c(O)c(N=NC(=O)C(O)c2ccccc2)c2ccccc21 (stereo unspecified) 38.5%
Cc1ccc(S(=O)(=O)N(CC(O)CN2C(=O)NC(C)(C)C2=O)c2cccc([N+](=O)[O-])c2)cc1 (stereo unspecified) 30.4%
COc1ccc(Cc2nnc(NC(=O)c3cc(OC)c(OC)c(OC)c3)s2)cc1OC 34.9%
COC(=O)c1ccc(CSc2ccccc2C)o1 34.1%
CCN1CCN(C(=O)c2ccccc2N(C)S(=O)(=O)c2ccc(C)cc2)CC1 40.9%
Cc1c(C)c2c(OCC(=O)N[C@@H](C(=O)O)c3ccccc3)cc3c(c2oc1=O)CCC(C)(C)O3 30.5%
CCOC(=O)COc1ccc(Cl)cc1C1NC(=O)NC(C)=C1C(C)=O (stereo unspecified) 30.8%
Cc1ccc(S(=O)(=O)N2CCCCC2)cc1C(=O)N(C)CC(=O)Nc1cccc(F)c1 31.6%
COc1ccc(CN2C3CCCC2CC(NC(=O)c2cccc(F)c2)C3)cc1 (stereo unspecified) 80.1%
O=C(Cc1cccs1)N(CC1CCCO1)C1(C(=O)NC2CCCCC2)CCCCC1 (stereo unspecified) 34%
CCc1nnc(NC(=O)CSc2nnc(-c3ccncc3)n2Cc2ccccc2)s1 30.7%
Cc1ccc(S(=O)(=O)N(C)CC(=O)OCC(=O)N2CC(=O)Nc3ccccc32)cc1 36.8%
Cc1ccc(OCCCCN2CCCCC2)c(Br)c1 73.5%
